Screens deposited in PubChem by several laboratories.
Most compounds without a hit are left out; they make up all but 2.8% or so of the library.
PP1 counter: blocks human PP1-alpha phosphatase, a PP5 counter-screen | AID 2235 | P62136 | inhibition, % at 6.7 µM | actives 0.9% (n = 320,000) | purified PP1alpha, OMFP fluorescence;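 active means inhibition above the mean inhibition of all tested compounds plus 3 SD, computed separately for each screening campaign, cut at about 15% in these data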
proKLK7 act: proKLK7 (human) activation, primary screen. actives 0.9% (n = 370,000). purified proKLK7, EDANS-DABCYL substrate fluorescence; 100% is mature enzyme control, 0% vehicle. activation, % at 7 µM. AID 652039;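 active means activation above the mean of all tested compounds plus 3 SD, computed per campaign excluding outliers beyond control limits, cut at about 13% in these data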
Rev-erbA mod: modulates human Rev-erb alpha binding to DNA | P20393 | Rev-erbα–FITC-DNA binding, fluorescence polarization, 90 min | activity, % at 10 µM | actives 0.79% (n = 370,000) | AID 1259318;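 active means activity above about 14%, limit read from the data; passing the limit was not always enough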;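 further: 0% = DMSO wells with 35 nM protein and 100% = DMSO wells with 750 nM protein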
Target sequence (P20393 whole entry, looked up): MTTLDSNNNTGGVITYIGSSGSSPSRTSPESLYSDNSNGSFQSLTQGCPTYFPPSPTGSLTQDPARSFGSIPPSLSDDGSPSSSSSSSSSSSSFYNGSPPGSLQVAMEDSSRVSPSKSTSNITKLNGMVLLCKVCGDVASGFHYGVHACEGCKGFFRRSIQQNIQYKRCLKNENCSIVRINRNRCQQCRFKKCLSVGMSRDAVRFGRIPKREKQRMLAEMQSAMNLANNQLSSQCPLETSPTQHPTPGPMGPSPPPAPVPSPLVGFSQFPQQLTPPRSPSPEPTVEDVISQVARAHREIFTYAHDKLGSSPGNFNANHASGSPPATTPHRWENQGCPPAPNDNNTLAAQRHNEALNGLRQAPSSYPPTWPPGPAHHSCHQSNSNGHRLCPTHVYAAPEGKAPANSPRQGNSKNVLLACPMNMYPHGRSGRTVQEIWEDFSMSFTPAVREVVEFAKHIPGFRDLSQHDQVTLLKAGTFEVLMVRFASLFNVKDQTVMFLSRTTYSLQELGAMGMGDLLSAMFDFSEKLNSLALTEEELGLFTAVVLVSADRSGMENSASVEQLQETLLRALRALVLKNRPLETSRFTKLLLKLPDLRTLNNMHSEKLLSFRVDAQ
JMJD2C inh: human JMJD2C demethylase inhibition; inhibition, % at 2.35 µM; actives 0.069% (n = 330,000); GST-JMJD2C(1-420) H3K9me3 demethylation, DELFIA europium; AID 2099; Q9H3R0;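 active means more than half of a compound's replicate wells show inhibition beyond 50%, single wells judged on their own value; inconclusive means some, but no more than half, of replicates pass 50% inhibition; inactive means no replicate passes 50% inhibition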;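 further: signal counts dimethyl H3K9 product captured on neutravidin plate; 0% = median of DMSO wells and 100% = 0.3 times that DMSO median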
PP5 inh: PP5 (human) phosphatase inhibition. P53041. purified PP5c, OMFP substrate fluorescence. inhibition, % at 6.7 µM. actives 0.18% (n = 320,000). AID 1987;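 active means inhibition above the campaign's mean inhibition across all tested compounds plus 3 SD, cut at about 9.5% in these data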;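 further: 0% = DMSO only and 100% = 100 µM cantharidin control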
PG9 Ab binder: small molecules binding HIV-1 gp120 antibody PG9. TR-FRET gp120-PG9 antibody binding. inhibition, % at 6.7 µM. actives 0.43% (n = 360,000); in the data active means inhibition above about 8.5%
KLK7 act conf: proKLK7 activation, confirmation; activation, % at 7 µM; shares compounds with proKLK7 act; AID 686949; purified proKLK7, EDANS-DABCYL substrate fluorescence; scaled: vehicle 0, mature enzyme 100; actives 68% (n = 3,200);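 active means activation, as change over the incubation, above the mean of all tested compounds plus 3 SD, cut at about 13% in these data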
EDANS interfere: optically interferes with EDANS-DABCYL signal, flagging KLK7 hits. shares compounds with proKLK7 act. EDANS-DABCYL substrate fluorescence interference, no enzyme, 4 h; solvent 0%, active enzyme control 100%. activation, % at 7 µM. actives 80% (n = 3,200). AID 686952;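 active means activation above the all-compound mean plus 3 SD, ignoring values outside control-based bounds, cut at about 4.8% in these data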;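 further: value is the 4 h activation minus the activation read at time zero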
EDANS interf: EDANS fluorescence interference in dose response, no enzyme | shares compounds with proKLK7 act | EDANS-DABCYL peptide fluorescence interference | EC50, µM | actives 20% (n = 250);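 active means compounds that raise the fluorescence signal in this interference counterscreen, with EC50 at or below 10 µM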;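 further: intact quenched peptide substrate alone read at 355 nm excitation and 520 nm emission; signal is fluorescence gain from T0 to T4 after four hours at room temperature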
An asterisk follows results filed as active; i = inactive; ? = inconclusive; . = not tested or not shown.

SMILES	PP1 counter	proKLK7 act	Rev-erbA mod	JMJD2C inh	PP5 inh	PG9 Ab binder	KLK7 act conf	EDANS interfere	others
Cc1cccn2c(=O)c3cc(C(=O)NCCN4CCOCC4)c(=N)n(CCc4ccccc4)c3nc12	-1.2	35.1*	-2.5	37.8	1.3	1.2	-7.3	-5.8
O=C(Cc1ccccc1)NC1(O)C(=O)c2ccccc2C1=O	-2.8	1.1	3.3	30.5	7.1	-1.0	.	.
CCc1ccc(/C=C2\Oc3c(ccc(O)c3CN3CCN(C)CC3)C2=O)cc1	-1.8	57.7*	0.5	2.3	1.5	-1.1	17.5*	36.7*
CN1c2ccccc2-c2nc3ccccc3n2C1c1ccncc1 (centres undefined)	-3.8	1.0	5.2	60.8	0.1	1.7	.	.
O=C(Nc1nc2ncccn2c1-c1ccc(F)c(F)c1)C1CC1	.	17.7*	-1.6	.	.	.	20.2*	23.9*
Cc1cc(C)nc(NS(=O)(=O)c2ccc(NC(=O)CSc3nc4ccccc4[nH]3)cc2)n1	-2.0	0.0	3.9	-3.6	1.6	-0.6	.	.
O=C(Cc1cccs1)NNC(=S)NC(=O)c1ccccc1	3.2	-0.2	1.1	-49.7	-2.0	0.5	.	.
Cc1ccc(-c2cc(C(=O)NCc3ccco3)c3ccccc3n2)o1	15.3*	18.1*	-21.4	13.9	-3.8	2.5	-11.3	-2.1
CN(C)CCNc1oc(/C=C/c2ccccc2)nc1C#N	-2.4	97.8*	-1.9	109.3	-1.7	0.2	66.4*	69.5*
CN1C(=O)C[C@@](C#N)(C(=O)NCCc2ccccc2)[C@H]1c1ccccc1	.	0.8	2.8	.	.	.	.	.
COC(=O)[C@]12C[C@H](CC(=O)NCCCN3CCCC3=O)C(=O)N(Cc3ccccc3)C1=C[C@H](COCc1ccccc1)O[C@@H]2C	.	0.1	5.6	.	.	.	.	.
Cc1ccc(-n2[nH]c(C)c(C=Nc3ccc4[nH]c(=O)[nH]c4c3)c2=O)cc1	0.5	379.3*	1.2	-1.1	0.5	-0.3	443.1*	406.7*
C[C@H]1CCC[C@H](O)CC(=O)c2c(O)cc(O)cc2CC(=O)O1	.	0.5	-0.1	.	.	.	.	.
Cn1c(=O)c2cc(NC(=S)NC3CC3)ccc2n1Cc1ccc(F)cc1	.	13.7*	-4.0	.	.	0.9	9.3	13.7*
Nc1ccc(-c2nc3ccc(N)cc3o2)cc1	-0.6	56.0*	.	19.0	-0.9	-1.1	69.8*	73.0*
C[C@@H]1NS(=O)(=O)c2ccc(F)cc2O[C@@H]1c1ccccc1	.	0.4	-0.1	.	.	-0.7	.	.
Cc1ncc(CO)c(/C=N/NC(=O)c2ccoc2C)c1O	.	-65.0	-2.6	.	.	-1.4	.	.
COc1ccc(-c2ccc3c(n2)CCCN3Cc2ccccc2C(F)(F)F)cc1	.	18.5*	0.0	.	.	-0.9	15.5*	12.7*	EDANS interf=i
COc1ccc(Oc2coc3c(CN4CCOCC4)c(O)ccc3c2=O)cc1	-1.4	29.5*	-2.4	0.3	-0.8	1.1	12.3	15.1*
O=C(NCCCN1CCOCC1)c1cc2c(=O)[nH]c3ccccc3c2s1	9.0	13.6*	6.2	-58.3	3.4	-0.4	11.5	12.0*
Cc1nc2ccc(C(=O)N3CCN(C(=O)OCc4ccccc4)CC3)cc2n1C1CCCC1	.	-0.1	-4.7	.	.	.	.	.
CCN(CC)C(=O)[C@H]1C[C@H](CC(=O)NCc2ccco2)C(=O)N2CCc3c([nH]c4cc(-c5ccco5)ccc34)[C@]12C	.	111.8*	10.0	.	.	0.9	44.0*	50.8*
O=C(Cn1cc[n+](CC(=O)c2ccccc2)c1)c1ccccc1	4.5	-0.1	4.5	-2.3	1.8	1.1	.	.
COC(=O)Cc1c(C)c2cc(Cl)c(OC(=O)c3ccco3)cc2oc1=O	-0.9	88.2*	-1.9	8.3	2.6	1.5	397.1*	432.2*
CCC[C@H]1[C@@H](NC(=O)c2ccc(Cl)cc2)CC[C@@]23CCCN2C(=O)CCC[C@@H]13	.	.	-3.9	.	.	.	.	.
Cc1ccc2[nH]c3c(=O)n(CCN4CCNCC4)cnc3c2c1	1.7	0.7	-3.0	-4.6	1.2	-0.7	.	.
